Among the data in PubChem BioAssay AID485314 (National Center for Advancing Translational Sciences (NCATS), 2010) are Potency values, retold here.

Values joined by “and” are separate entries in the source; they are usually repeats but may differ in a detail not shown here. Equal values may be shown once. Among all 340,000 compounds or so, about 4,500 (1.3%) were called active. Entries that show only a call come without a potency. Roughly 5% stayed inconclusive and do not appear here. Calls follow the shape of the dose curve; as a rule, active = well fitted inhibition curve with a large enough effect; inconclusive = small, poorly fitted or top-dose-only effect, or another doubt; inactive = no such curve, though single readings can be large or run the other way. The full list was thinned out, with actives kept by preference. A structure can be active in one record and inactive in another.
Potency is read from the fitted curve at half-maximal effect.

This assay has as its target DNA polymerase beta (Homo sapiens) (UniProt P06746). The experiment in a line: qHTS Assay for Inhibitors of DNA Polymerase Beta. Particulars: Pol beta primer extension/strand displacement, fluorescence kinetic; series mostly up to 114 µM. The method in brief: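 Reaction started by 50 nM substrate onto compound-treated Pol beta (10 nM, 15 min preincubation, room temperature); plates read at 0 min and 10 min. Normalized concentration-effect data fitted by four-parameter Hill equation.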
`O=C(CCCCCN1C(=O)c2cccc3cccc(c23)C1=O)NCc1ccco1`: the Potency entry is “inactive”.

With `COc1ccc(/C=N/NC(=O)c2ccc3c(c2)OCCO3)c(OC)c1`, the Potency result was “inactive”.

Regarding `C/C(=N\Nc1ncc(Cl)cc1Cl)c1cccs1`, the Potency result is “inactive”.

With `O=C(COC(=O)c1ccc(F)cc1F)Nc1ncccn1`, the Potency was 35.5 µM (active).

With `COc1ccc(S(=O)(=O)NCC(c2ccc(N(C)C)cc2)N2CCc3ccccc32)cc1OC` (centres undefined), the Potency entry is “inactive”.

`O=C(NCCc1ccc(Cl)cc1)c1ccc2c(c1)N(Cc1ccc(F)cc1)C(=O)CS2`: the Potency entry was “inactive”.

With `CCN(CC)c1ccc(NS(=O)(=O)c2cc(-c3cc(C)no3)ccc2C)c(C)c1`, the Potency entry is “inactive”.

On to `COc1ccc(-c2c(C)c3ccc(O)c(CN4CCCC4)c3oc2=O)cc1OC`, for which the Potency result was “inactive”.

In the case of `COc1ccc([N+](=O)[O-])cc1NC(=O)COC(=O)/C=C/c1ccco1`, the Potency result is “inactive”.

Turning to `CCC(=O)Nc1cccc(C(=O)OCc2cc(=O)n3nc(CC)sc3n2)c1`, the Potency result was “inactive”.

Consider `Cc1ccc(-n2nc(C)c(C(=O)O)c2-n2cccc2)cc1`, for which the Potency was 12.6 µM (active).

As for `COC(=O)c1ccc(C2C(C(=O)Nc3ccccc3)=C(C)Nc3nc4ccccc4n32)cc1` (centres undefined), the Potency entry is “inactive”.

As to `CO/N=C(\C(=O)N[C@@H]1C(=O)N2C(C(=O)O)=C(COC(C)=O)CS[C@H]12)c1csc(N)n1` (stereo in doubt), the Potency result was “inactive and 25.1 µM (active)”.

As for `CSc1cccc(NC(=O)CN2C(=O)CCc3cc(S(=O)(=O)N4CCCCC4)ccc32)c1`, the Potency result was “inactive”.

As for `CCOC(=O)c1c(NC(=O)c2ccc(S(=O)(=O)N3CCCC(C)C3)cc2)sc2c1CCN(C(C)C)C2` (centres undefined), the Potency result was “inactive”.

With `Cc1ccc(S(=O)(=O)c2nc(-c3cccs3)oc2N2CCCCC2)cc1`, the Potency result is “inactive”.

For the molecule `Cc1c(CC(=O)N2CCN(C(=O)C3COc4ccccc4O3)CC2)c(=O)oc2c(O)c(O)ccc12` (centres undefined), the Potency is 0.794 µM (active).

Turning to `C/C(=N\NS(=O)(=O)c1ccc(Br)cc1)c1cccs1`, the Potency result is “inactive”.

For `COc1cccc(CNS(=O)(=O)c2ccc3c(c2)CC(C)N3C(=O)C2CCC2)c1` (centres undefined), the Potency result was “inactive”.

Take `COc1ccc(C)cc1Nc1nc2ccccc2c2nnc(C)n12`: the Potency result is “inactive”.

Turning to `Cc1cc(F)ccc1NS(=O)(=O)c1ccc(-n2cccn2)cc1`, the Potency result was “inactive”.

`CCCCN(C)S(=O)(=O)c1ccc(C(=O)Nc2sc3c(c2C(N)=O)CC(C)(C)NC3(C)C)cc1`: the Potency entry was “inactive”.

`COc1ccccc1N1CCN(CC(=O)NC(=O)NCc2ccco2)CC1`: the Potency entry was “inactive”.

As for `O=S(=O)(c1ccccc1)c1nc(-c2ccc(Cl)cc2Cl)oc1N1CCCCC1`, the Potency entry is “inactive”.
